These compounds were tested on Wnt5a (protein binding on small-molecule microarray) (assay: small molecules binding Wnt5a protein – biophysical, small-molecule microarray, 635/667 nm fluorescence, primary screen (AID 1142;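 note: fluorescence read at 667 nm with signal to noise per printed feature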)). Conditions: 635 nm fluorescence, higher = more signal.
Compound `COCCOC(=O)N1C(=O)[C@@]2(c3ccccc31)[C@H](c1ccc(OCCO)cc1)N1[C@H](c3ccccc3)[C@H](c3ccccc3)OC(=O)[C@H]1[C@@H]2C(=O)N1CCc2cc(OC)c(OC)cc2C1` has a composite z-score of 0.349. Work on `O=C(CS)NCCCCCNC(=O)[C@H]1C[C@H]2C(=O)NCC(=O)N2[C@H]1c1cccc(OCCO)c1` yielded a composite z-score of -0.341. For `CCCC[C@@H]1C[C@H]1[C@@H](NC(=O)c1cccnc1)c1ccc(Cl)cc1`, the composite z-score was -0.769. Compound `CCCCCCCCCCC(O)C1C=CC2C(=O)NC(=O)C2N1Nc1ccc(Cl)cc1Cl` (stereo unspecified) has a composite z-score of 0.333. In the case of `O=C1O[C@H](c2ccccc2)[C@H](c2ccccc2)N2[C@H]1[C@@H](C(=O)N1CCN(c3ncccn3)CC1)[C@]1(C(=O)Nc3ccc(C#CC4=CCCCC4)cc31)[C@H]2c1ccccc1OCCO`, the composite z-score is reported as 0.406. Work on `CCCCC(O)C1C=CC2C(=O)N(C)C(=O)C2N1N1CCCCC1` (stereo unspecified) yielded a composite z-score of 0.0755. Compound `O=C1OCCC=C[C@H]2OC34C=CCN(c5ccc(Cl)cc5)C(=O)[C@H]3N(CCCO)C(=O)[C@@H]4C12` (stereo partly specified) has a composite z-score of -0.047. `CO[C@H]1O[C@H](CO)[C@@H](OC(=O)Nc2cccc(F)c2)[C@H](OC(=O)Nc2ccccc2)[C@H]1OC(=O)Nc1ccccc1` was tested, and the composite z-score was 0.701. With `C#CCOc1ccc(C[C@@H](C(=O)OC)N(CC#C)[C@@H](/C=C/C2CC2)[C@H](O)Cc2ccccc2)cc1` the composite z-score was -0.589. For `CCCCCCc1nc(-c2ccc(-c3ccc(Cl)c(Cl)c3)o2)c(C)c2c1[Si](C(C)C)(C(C)C)OC2`, the composite z-score was -0.412. `COCCOC(=O)N1C(=O)[C@@]2(c3ccccc31)[C@H](C(=O)N1CCCCCCC1)[C@H]1C(=O)O[C@H](c3ccccc3)[C@H](c3ccccc3)N1[C@@H]2c1ccc(OCCO)cc1` showed a composite z-score of 2.59. Work on `COc1ccc([Si](C)(C)[C@H]2[C@H](CCO)O[C@@]3(C(=O)N(Cc4ccccc4)c4ccc(N5CCCCC5=O)cc43)[C@@H]2C)cc1` yielded a composite z-score of 0.116. `COCCCNC(=O)[C@@]1(Sc2ccc(C)cc2)CC(=O)N(Cc2ccccc2Cl)[C@@H]1c1ccc(CO)cc1` showed a composite z-score of 0.349. `CO[C@H]1O[C@H](CO)[C@@H](OC(=O)Nc2ccccc2)[C@@H]2OC(=O)[C@@H](Cc3ccc4ccccc4c3)C/C=C/C[C@H](Cc3ccc4ccccc4c3)C(=O)O[C@@H]12` showed a composite z-score of 0.49. `[N-]=[N+]=Nc1ccccc1C[C@]1(C(=O)N2CCCCC2)COC(c2ccc(OCCCO)cc2)=N1` showed a composite z-score of 0.427. With `C=C(C(=O)CC[C@H](OC(C)=O)c1ccccc1OCCO)C(C)C` the composite z-score was -0.138. In the case of `COCCOC(=O)N1C(=O)[C@@]2(c3cc(C#CCCO)ccc31)[C@H](c1ccc(OCCO)cc1)N1[C@H](c3ccccc3)[C@H](c3ccccc3)OC(=O)[C@H]1[C@@H]2C(N)=O`, the composite z-score is reported as 0.711. In the case of `C=CCC(OC(C)=O)[C@@H]1[C@@H](N(Cc2ccc(-c3ccccc3)cc2)C(=O)Cc2ccc(F)cc2)c2cc(OCCCO)ccc2N1C(=O)c1ccc2ccccc2c1` (stereo partly specified), the composite z-score is reported as -0.121. Work on `COC(=O)[C@@]1(Cc2ccccc2)[C@H]2c3cc(C(=O)N4CCCC4)n(Cc4ccc(O)c(OC)c4)c3C[C@H]2CN1C(=O)c1ccccc1` yielded a composite z-score of 0.343. With `CCOC(=O)C1=CC[C@@H](c2ccc(C(F)(F)F)cc2)N(S(=O)(=O)c2ccc(C)cc2)[C@H]1c1ccccc1` the composite z-score was 0.328. `O=C(CS)NCCCCCNC(=O)[C@@H]1C[C@@H]2C(=O)NCC(=O)N2[C@@H]1c1cccc(OCCO)c1` gave a composite z-score of 0.134. For `C=CCC(OC(C)=O)[C@@H]1[C@@H](N(Cc2ccc(-c3cccc(C(F)(F)F)c3)o2)C(=O)Cc2ccc(OC)cc2)c2cc(OCCCO)ccc2N1C(=O)c1ccc2ccccc2c1` (stereo partly specified), the composite z-score was -0.301. With `CC=CC(O)C1C=CC2C(=O)N(C)C(=O)C2N1N(c1ccccc1)c1ccccc1` (stereo unspecified) the composite z-score was 0.16. In the case of `O=C1O[C@@H](c2ccccc2)[C@@H](c2ccccc2)N2[C@@H](c3ccc(OCCO)cc3)[C@]3(C(=O)Nc4ccc(C#CCCO)cc43)[C@@H](C(=O)NC[C@H](O)c3ccccc3)[C@H]12`, the composite z-score is reported as 0.425. `CC[C@@H]1C=C(C(=O)O)[C@H](c2cccc3ccccc23)N1S(=O)(=O)c1ccc(C)cc1` gave a composite z-score of 0.0605. For `C[N+](C)(C)CCCCCCNC(=O)[C@H]1C[C@H]2C(=O)N[C@@H](Cc3ccccc3)C(=O)N2[C@H]1c1cccc(OCCO)c1`, the composite z-score was 0.385. Compound `CCOC(=O)C[C@H]1[C@H](OC(=O)c2ccc(C(=O)c3ccccc3)cc2)[C@@H](NC(=O)Cc2ccc(OC)cc2)c2cc(OCCCO)ccc2N1C(=O)c1ccc2ccccc2n1` has a composite z-score of 0.112. `CC(C)(C)OC(=O)CC[C@]1(C(=O)NCCN2CCOCC2)COC(c2ccc(OCCCO)cc2)=N1` showed a composite z-score of 0.681. Compound `COc1ccc(C(=O)Nc2cccc(CN3C(=O)[C@]4(O[C@H](CCn5cc(CCO)nn5)[C@@H]([Si](C)(C)c5ccc(OC)cc5)[C@@H]4C)c4ccccc43)c2)cc1` has a composite z-score of 0.224. With `COc1ccc(CCNC(=O)[C@@]2(c3ccc([N+](=O)[O-])cc3)CC(=O)N(CC34CC5CC(CC(C5)C3)C4)[C@@H]2c2ccc(CO)cc2I)cc1` the composite z-score was 0.522. `COc1ccc([C@H]2OC[C@@H]3CCC(=O)N32)cc1` showed a composite z-score of 0.279. `O=C1O[C@@H](c2ccccc2)[C@@H](c2ccccc2)N2[C@@H](c3ccccc3OCCO)[C@]3(C(=O)Nc4ccccc43)[C@@H](C(=O)O)[C@H]12` gave a composite z-score of 0.205. `CCOc1cc(C(O)C2C=CC3C(=O)N(c4ccccc4)C(=O)C3N2Nc2ccc(C(C)C)cc2)ccc1O` (stereo unspecified) gave a composite z-score of 0.12. With `O=C1OCC=C[C@H]2OC34C=CCN(Cn5nnc6ccccc65)C(=O)[C@H]3N(CCCCCO)C(=O)[C@@H]4[C@@H]12` (stereo partly specified) the composite z-score was 0.238. `COC(=O)C(CC#Cc1ccc2c(c1)[C@]1(C(=O)N2)[C@H](c2ccc(O)cc2)N2[C@H](c3ccccc3)[C@H](c3ccccc3)OC(=O)[C@H]2[C@@H]1C(=O)N1CCN(c2ncccn2)CC1)C(=O)OC` was tested, and the composite z-score was 0.131. `CC[C@@H]1C=C(C(=O)O)[C@H](c2ccc(C)cc2)N1S(=O)(=O)c1ccc(C)cc1` was tested, and the composite z-score was -0.412.

From PubChem BioAssay
